Assay outcomes from PubChem BioAssay.
HT1080 IDH1KD tx – HT-1080 IDH1 knockdown cell toxicity (counter line); AID 686971; Potency, µM (titrated, usually from 46.1 µM), for the others: top-dose activity, negative = toxicity, hits mostly cytotoxic; HT-1080 IDH1 knockdown viability, ATP luminescence, 48 h; 2% of 360,000 active;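 further: potency means the concentration at half of the fitted maximal effect; 0% = DMSO wells and -100% = cell-free medium wells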
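Cytotoxicity counter-line: IDH1KD HT-1080, 48 h, CellTiter-Glo. Curves classed by r2, magnitude and activity.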
DT40 TDP1 no CPT – qHTS for Inhibitors of human tyrosyl-DNA phosphodiesterase 1 (TDP1): qHTS in cells in absence of CPT | DT40 Tdp1-/- hTDP1 cells, no CPT, ATP luminescence, 48 h | Potency, µM (highest dose often 46.2 µM), inactives show at the top dose activity change, negative = growth inhibition, most hits filed as inhibitors | 15% of 420,000 active | AID 686978, 2013; further: potency means the concentration at half of the fitted maximal effect; nearly all actives have a fitted effect of over 55% in size
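Camptothecin absent (DMSO only). Human TDP1-complemented DT40 knockout cells, 400 cells/well, 37 °C for minimum 48 hr; ATP measured via CellTiter-Glo, 30 min dark incubation, luminescence.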
IL-1B inflam inh – blocks inflammasome-driven IL-1 beta release | activity change, % at 57.5 µM | AID 743279 | THP-1 LPS/ATP IL-1B secretion, AlphaLISA, 16 h; active compounds read low | 4.7% of 360,000 active; in the data active means activity change below about -50%; inconclusive means mostly about -30% to -49%
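Secreted IL-1B measured by AlphaLISA bead assay after 16 h compound exposure of THP-1 cells; compounds (final up to 57.5 uM) added 1 h before LPS (250 ng/mL) and ATP (1.25 mM) stimulation; lower signal means less secretion.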
DT40 TDP1 CPT – DT40-hTDP1 cell growth loss with CPT. chicken DT40 Tdp1-/-;hTDP1 cells + 20 nM CPT, ATP luminescence, 48 h. Potency, µM (series often up to 46.2 µM), without a hit: at the top dose activity change, negative = growth inhibition, hits mostly inhibitors. 12% of 420,000 active. AID 686979; further: potency means the concentration at half of the fitted maximal effect; nearly all actives have a fitted effect of over 55% in size
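Chicken DT40 Tdp1-/- cells complemented with human TDP1, 400 cells/well, exposed to compounds plus 20 nM camptothecin for at least 48 h at 37 C; viability read as ATP content by CellTiter-Glo luminescence.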
HT1080-NT tox – kills 2HG-producing HT-1080-NT fibrosarcoma cells. 1.6% of 360,000 active. Potency, µM (doses to about 46.1 µM), for inactives: at the highest dose activity, negative = less viability, usual class: cytotoxic. AID 686970. HT-1080-NT fibrosarcoma viability, CellTiter-Glo ATP luminescence, 48 h;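 further: NT is the 2HG producing partner of a matched IDH1 knockdown line; potency means the concentration at half of the fitted maximal effect; 0% = DMSO-treated cells and -100% = media-only wells without cells; nearly all actives have a fitted effect of over 55% in size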
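Viability of the 2HG-overproducing fibrosarcoma line after 48 hours of compound exposure at 37 degrees C was determined by luminescence with CellTiter-Glo, and concentration-effect curves were then fitted and categorized.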
The depositor's hits bear a star; ? = inconclusive; · = no result given; ! = not confirmed by another sample; [ ] = dose if it differs, or a comment. Most compounds without a hit are left out; they make up all but 19% or so of the library. Unless noted, the call rests on the fitted dose curve; in most records, active means well fitted curve in the direction sought with a large enough effect; inconclusive means small, poorly fitted or top-dose-only effect, or another doubt; inactive means no such curve, though single readings can be large; an effect the other way counts as inactive or inconclusive. Unless noted, on the % scale 0 is the no-effect control and ±100 the full control effect.

SMILES | HT1080 IDH1KD tx | DT40 TDP1 no CPT | IL-1B inflam inh | DT40 TDP1 CPT | HT1080-NT tox
COc1ccc(Nc2cc(C)c3cc(NC(=O)c4ccccc4Cl)ccc3n2)cc1 | · | 9.2µM* | · | 21µM* | ·
C=CCn1c(O)c(C(C)=NCC2CCCO2)c(=O)[nH]c1=O (configuration not stated) | 13% | 1% | 4 | 8% | 22%
Cc1cccc(CN2C(=O)CN=C(c3ccccc3Cl)c3cc(Cl)ccc32)c1 | · | 23µM* | · | 23µM* | ·
Oc1ccc([C@H]2CNCc3c2ccc(O)c3O)cc1O | · | -80% | · | ? | ·
O=C(COc1ccc(S(=O)(=O)N2CCCCC2)cc1)N1CCN(Cc2ccccc2)CC1 | -1% | ? | 9 | ? | 1%
Cn1cccc1/C=C1\C(=O)NC(=O)N(Cc2ccccc2)C1=O | ? | 2.1µM* | 39 | 5.8µM* | ?
COc1ccc(C(=O)Nc2ccc(S(=O)(=O)N(Cc3ccccc3)c3ccccc3)cc2)cc1 | · | 5.2µM* | · | 13µM* | ·
CC(CCN1CC1)=NNC(=O)Nc1cccc2ccccc12 | 3% | 8.2µM* | 0 | 7.3µM* | 5%
Cc1cc(C=C2C(=O)N(C)C(=S)N(C)C2=O)c(C)n1-c1cccnc1 | 16% | ? | -68* | ? | 6%
CCC1(O)C(=O)OCc2c1cc1n(c2=O)Cc2cc3c(N)cccc3nc2-1 (configuration not stated) | 0.65µM* | 0.052µM* | -97* | 0.21µM* | 1.6µM*
CC[C@H](C)[C@H](NC(=O)[C@H](CCCN=C(N)N)NC(=O)[C@H](CCCN=C(N)N)NC(=O)[C@H](CC(C)C)NC(=O)[C@H](Cc1ccccc1)NC(=O)CNC(=O)CNC(=O)[C@@H](N)Cc1ccc(O)cc1)C(=O)N[C@@H](CCCN=C(N)N)C(=O)N1CCC[C@H]1C(=O)N[C@@H](CCCCN)C(=O)N[C@@H](CC(C)C)C(=O)N[C@@H](CCCCN)C(=O)O | · | 2%[4.12 µM] | · | 8%[4.12 µM] | ·
COC(=O)C1=C(c2ccc(S(C)(=O)=O)cc2)C[C@@H]2CC[C@H]1N2C(=O)N1CCC(C)CC1 | 17% | ? | 7 | ? | 16%
CC(C)c1c(C(=O)NC(c2cccnc2)C(F)(F)F)cnn1-c1nccc(-c2cccs2)n1 (configuration not stated) | · | 13µM* | · | ? | ·
c1ccc(/N=C2\N=C(Nc3ccccn3)c3ccccc32)nc1 | -9% | 0.15µM* | 51 | 0.21µM* | ?
COc1ccc(-n2nnnc2C(c2ccnc3ccccc23)N2CCC(n3c(=O)[nH]c4ccccc43)CC2)cc1 (configuration not stated) | ? | ? | -29 | ? | ?
CCOc1ccccc1N=C1SCCCN1C | -12% | -22% | -1 | -27% | 10%
CCc1ccc(Nc2nc3c(S(=O)(=O)c4ccc(C)cc4)nnn3c3ccsc23)cc1 | · | 3.7µM* | · | 3.7µM* | ·
O=[N+]([O-])c1ccc(N2CCCC2)cc1N/N=C1\CN2CCC1CC2 | 23% | 21µM* | -16 | ? | 14%
NC(=O)C1(N2CCCCC2)CCN(CC(=O)Nc2ccc(Oc3ccccc3)cc2)CC1 | ? | ? | -27 | ? | -26%
CC(C)c1ccc2c(c1)C(N1CCNCC1)Cc1ccc(F)cc1S2 (configuration not stated) | ? | 26µM* | -97* | ? | -8%
CCN(CCCl)Cc1ccccc1Br | 5% | ? | 20 | 16µM* | 29%
Cn1c(SCC(=O)Nc2ccccc2F)nc2c([nH]c3ccccc32)c1=O | · | 18µM* | · | 15µM* | ·
CN1CCc2nc3sc(C#N)c(N)c3c(-c3cccs3)c2C1 | -6% | 21µM* | -8 | ? | -1%
O=C1c2ccccc2C(=O)c2c1ccc1c(=O)n(-c3ccccc3)[nH]c21 | 11% | 23µM* | -12 | ? | 8%
O=P(Nc1cccnc1)(Oc1ccccc1)Oc1ccccc1 | 0% | -11% | -7 | 21% | -5%
SMILES | HT1080 IDH1KD tx | DT40 TDP1 no CPT | IL-1B inflam inh | DT40 TDP1 CPT | HT1080-NT tox
CN=C(SCc1cc2c(cc1Cl)OCO2)c1c(O)n(C)c(=O)n(C)c1=O | -4% | ? | 0 | ? | -10%
Cc1ccc(OCC(=O)N2CCN(CCc3ccncc3)CC2)cc1 | · | -9% | · | -18% | ·
O=C1NC[C@H](CCCCN2C[C@@H](Cc3ccccc3)N(CCC3CCCCC3)C(=O)C2=O)N(CCC2CCCCC2)C1=O | 2% | ? | ? | ? | 11%
COc1ccc(OCC(=O)N2CCN(C3CCC(c4ccccc4)CC3)CC2)cc1 (configuration not stated) | -4% | 18µM* | -3 | ? | -11%
OCCCNc1ccccc1 | · | -22% | · | 9% | ·
CCN1CCN(c2ccc(NC(C)=O)cc2Cl)CC1 | -1% | 25% | 3 | 3% | 1%
CC(=O)O[C@H]1C[C@H](O[C@H]2[C@@H](O)C[C@H](O[C@H]3[C@@H](O)C[C@H](OC4CC[C@@]5(C)C(CC[C@@H]6[C@@H]5CC[C@]5(C)[C@@H](C7=CC(=O)OC7)[C@@H](O)C[C@]65O)C4)O[C@@H]3C)O[C@@H]2C)O[C@H](C)[C@H]1O[C@@H]1O[C@H](CO)[C@@H](O)[C@H](O)[C@H]1O (some centres not stated) | · | 2.4µM* | · | 3.3µM* | ·
CN(C)C(=O)C(CCN1CCC(O)(c2ccc(Cl)cc2)CC1)(c1ccccc1)c1ccccc1 | 8.2µM* | 5.2µM*! | -59* | 8.2µM* | 18µM*
CC(=O)c1cn(CCCOc2ccccc2)c2ccccc12 | -3% | 16µM* | -4 | ? | -15%
O=C(NCc1cccnc1)c1ccc(COc2ccc3c(c2)CCC3)o1 | ? | ? | -22 | 18µM* | ?
CCc1ccc(OCC(=O)N2CCN(CCc3ccccn3)CC2)cc1 | · | -23% | · | -5% | ·
CCOC(=O)N(CC)c1ccc(C(O)(C(=O)OC)C(F)(F)F)cc1 (configuration not stated) | 10% | -7% | 11 | -7% | 19%
O=c1cccc2n1CC1CC2CN(c2nc(N3CCCCC3)nc(N3CCCCC3)n2)C1 (configuration not stated) | 1% | ? | 42 | -13% | 1%
O=C1c2ccccc2S(=O)(=O)c2cc(C(=O)N3CCN(c4c(Cl)cncc4Cl)CC3)ccc21 | -10% | 15µM* | 0 | ? | 2%
COC1C=CC23c4cc5c(cc4CN(CC2O)C3C1)OCO5 (configuration not stated) | · | 1.3µM* | · | 2.1µM* | ·
Oc1cccc(Nc2ncnc3sc4c(c23)CCCC4)c1 | · | 15µM* | · | 16µM* | ·
O=C(CCn1nc(-c2ccc(Cl)cc2)ccc1=O)N1CCC2(CC1)OCCO2 | 0% | -9% | -4 | -17% | -2%
O=C1CC(c2ccccc2)CN1 (configuration not stated) | 9% | 2% | 2 | 2% | 15%
FC(F)(F)Oc1ccc(C2NCc3ccccc3-n3cccc32)cc1 (configuration not stated) | -2% | ? | 7 | -26% | 0%
